The nature of test [1]: Nuclear factor erythroid 2-related factor 2/antioxidant responsive element (Nrf2/ARE) small molecule agonists: qHTS cell viability counter screen in human keratinocytes (AID 1919968; active = well fitted curve in the direction sought with a large enough effect in the repeat runs; an effect the other way counts as inactive or inconclusive; also: nearly all actives have a fitted effect of over 55% in size). The gist of the method: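 In human HaCaT keratinocytes stably expressing an ARE-driven luciferase, compound exposure lasted 23 h at 37 C under 5% CO2. Viable cells are quantified with a protease-based fluorogenic reagent (CellTiter-Fluor) read 1 h after addition.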
A general note: In qHTS, concentration-response curves come from the screen itself.

Test [2] concerns the target Gonadotropin-releasing hormone receptor (Homo sapiens) (UniProt P30968). Description: Human gonadotropin-releasing hormone receptor (GnRHR) small molecule agonists, calcium flux assay in GnRHR-HEK293 cells (AID 1920063). Also: nearly all actives have a fitted effect of over 35% in size. The procedure, abridged:
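Intracellular calcium rise is the read-out: engineered human GnRHR HEK293 cells, dye-loaded, are exposed to DMSO-dissolved compounds and fluorescence at Ex/Em 480/540 is tracked for 3 min.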
In general terms: Calcium flux is commonly read through the fluorescence of an indicator in the cells.

The target in test [3] is KiSS-1 receptor (Homo sapiens) (UniProt Q969F8). The experiment in a line: Human kisspeptin (KISS1R) small molecule agonists, calcium flux assay in KISS1R-HEK293 cells (AID 1920064; active = well fitted curve in the direction sought with a large enough effect in the repeat runs; an effect the other way counts as inactive or inconclusive). The procedure, abridged:
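Concentration-response testing used 15 concentrations in triplicate on human KISS1R-expressing HEK293 cells. Calcium-dependent fluorescence (Ex/Em 480/540) was followed kinetically for 3 min after compound transfer.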

Test [4] is described as follows: G protein-coupled receptor (GPCR) small molecule agonists, calcium flux assay: HEK293 wild type cell line counter screen (AID 1920065). The procedure, abridged: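 Fluorescence intensity signals activation. After overnight (18 h) culture and a 1 h calcium dye load at 37 C, compounds are added by pin tool and the plate read at 480/540 nm for 3 min in 1 s steps.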
The nature of test [5]: p53 small molecule agonists, cell-based qHTS assay with rat liver microsomes: qHTS cell viability counter screen (AID 1963580). Also: nearly all actives have a fitted effect of over 45% in size. The procedure, abridged: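 Luminescent ATP readout (CellTiter-Glo, 30 min at room temperature) reports viability of p53RE-bla HCT-116 cells after 16 h at 37 C with test compounds under metabolic activation by rat liver microsomes and NADPH at 0.5 mg/mL final each.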

In test [6] the target is 5-hydroxytryptamine receptor 2A (Homo sapiens) (UniProt P28223). Description: 5-hydroxytryptamine receptor 2A (HTR2A) small molecule antagonists, cell-based qHTS assay (AID 1963586). Also: nearly all actives have a fitted effect of over 45% in size. The gist of the method:
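CHO cells stably expressing human HTR2A were plated for 18 h at 37 C, then loaded with calcium dye for 1 h. Compounds were preincubated 5 min at room temperature before DOI (4 nM solution) was added. Kinetic fluorescence was read for 3 min.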

Test [7] deals with Muscarinic acetylcholine receptor M1 (Homo sapiens) (UniProt P11229). Description: Cholinergic receptor muscarinic 1 (CHRM1) small molecule antagonists, cell-based qHTS assay (AID 1963588). Also: nearly all actives have a fitted effect of over 40% in size. The gist of the method: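 Compounds were tested at 15 concentrations in three independent runs. Dye-loaded CHRM1-CHO cells were exposed 5 min at room temperature before stimulation by acetylcholine added at 50nM. Intracellular calcium was read kinetically on FDSS for 3 min.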

Test [8] has the same target. The experiment in a line: Cholinergic receptor muscarinic 1 (CHRM1) small molecule agonists, cell-based qHTS assay (AID 1963589). Also: nearly all actives have a fitted effect of over 35% in size. Also: potency is read from the fitted curve at half-maximal effect. The procedure, abridged:
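Fluorescent calcium dye reports M1 activation in stably transfected CHO cells. Compounds, 15 concentrations, added after 1 h dye loading at 37 C; kinetic reading at 1 sec intervals.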

Test [9] addresses D(2) dopamine receptor (Homo sapiens) (UniProt P14416). The experiment in a line: Dopamine D2 receptor (DRD2) small molecule antagonists, cell-based qHTS assay (AID 1963595; active = well fitted inhibition curve with a large enough effect in the signal ratio in the repeat runs, with a control signal flat; the % refers to the signal ratio). The gist of the method: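 In this cell-based antagonist screen, compounds act for 10 min at room temperature before a 30 min challenge with 12 nM quinpirole and 200 nM NKH477. cAMP is quantified by HTRF competition in DRD2-HEK293 cells containing 0.1 mM Ro20-1724.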

A short description of test [10]: p53 small molecule agonists, cell-based qHTS assay with human liver microsomes (AID 1963577). The procedure, abridged:
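Compounds act here after metabolic activation: human liver microsomes and NADPH, both at 0.5 mg/mL final, were co-added to p53RE-bla cells. Incubation ran 16 h at 37 C, followed by LiveBLAzer detection.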

Test [11] is described as follows: p53 small molecule agonists, cell-based qHTS assay with rat liver microsomes (AID 1963578). The procedure, abridged: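 Read-out is beta-lactamase reporter fluorescence (LiveBLAzer, 2 h, room temperature, dark) in p53RE-bla cells treated 16 h at 37 C with compound, rat liver microsomes and NADPH, both 0.5 mg/mL final.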
Test [12] is described as follows: p53 small molecule agonists, cell-based qHTS assay with human liver microsomes: qHTS cell viability counter screen (AID 1963579). Also: nearly all actives have a fitted effect of over 45% in size. The gist of the method: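 Cells carrying the p53 response-element beta-lactamase reporter are treated for 16 h at 37 C with test compounds in the presence of human liver microsomes and NADPH (both 0.5 mg/mL final); ATP-based CellTiter-Glo luminescence then reports viability.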

A short description of test [13]: p53 small molecule agonists, cell-based qHTS assay: qHTS cell viability counter screen (AID 1963581). Also: nearly all actives have a fitted effect of over 45% in size. The procedure, abridged:
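Luminescence from CellTiter-Glo, reflecting ATP content, serves as the cytotoxicity measure; it is taken after the 2 h reporter substrate step in HCT-116 p53RE-bla cells dosed for 16 h at 37 C.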

A short description of test [14]: p53 small molecule agonists, cell-based qHTS assay (AID 1963582; active = well fitted activation curve with a large enough effect in the signal ratio in the repeat runs, not every such curve was filed as active; the % refers to the signal ratio). The procedure, abridged: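 After plating, p53RE-bla cells sat 5 h in the incubator; compounds or DMSO vehicle were pinned in; a 16 h incubation at 37 C followed; FRET substrate was added and, 2 h later at RT, fluorescence was measured.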
In test [15] the target is 5-hydroxytryptamine receptor 2A (Homo sapiens) (UniProt P28223). The experiment in a line: 5-hydroxytryptamine receptor 2A (HTR2A) small molecule agonists, cell-based qHTS assay (AID 1963587). Also: nearly all actives have a fitted effect of over 30% in size. The gist of the method:
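HTR2A-CHO cells, plated 18 h at 37 C/5% CO2, dye-loaded 1 h at 37 C; compounds in DMSO added by pin tool (agonist mode). Intracellular calcium flux read as kinetic fluorescence on FDSS over 2 min at 1 s intervals.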

Test [16] addresses Beta-2 adrenergic receptor (Homo sapiens) (UniProt P07550). Description: Adrenergic beta2 receptor (ADRB2) small molecule agonists, cell-based qHTS assay (AID 1963593).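 Also: CHO cells stably overexpressing human ADRB2.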 The gist of the method: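 CHO cells stably over-expressing ADRB2 were plated overnight at 37C, then dosed with compounds plus a stimulation mix containing 100uM IBMX and 25uM Ro-20-1724 for 0.5hr at room temperature. cAMP was measured by HTRF competition, 1hr.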

For test [17], the target named is D(2) dopamine receptor (Homo sapiens) (UniProt P14416). Description: Dopamine D2 receptor (DRD2) small molecule agonists, cell-based qHTS assay (AID 1963594). Also: nearly all actives have a fitted effect of over 35% in size. The gist of the method:
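HEK293 cells stably expressing DRD2 were cultured 24 h at 37 C, then given Ro20-1724 (0.1 mM final) and compounds for 10 min at room temperature. NKH477 (200nM) was then added for 30 min. cAMP was read by HTRF.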

The nature of test [18]: cAMP Responsive Elements (CRE) small molecule agonists, cell-based qHTS assay (AID 1963590). The procedure, abridged: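 Compound exposure lasted 3 h at 37 C/5% CO2 in CRE-bla HEK 293T cells grown in assay medium with 10% dialyzed FBS and 25 mM HEPES. Reporter signal came from LiveBLAzer B/G FRET substrate, 2 h, room temperature.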
The nature of test [19]: cAMP Responsive Elements (CRE) small molecule antagonists, cell-based qHTS assay (AID 1963591; active = well fitted inhibition curve with a large enough effect in the signal ratio in the repeat runs, not every such curve was filed as active; the % refers to the signal ratio; also: potency is read from the fitted curve at half-maximal effect). The gist of the method:
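Stimulation used NKH477 at a final 0.25 uM for 3 h in compound-treated CRE-bla HEK293T cells, seeded 18 h beforehand. Reporter activity was measured with LiveBLAzer B/G FRET substrate after 2 h at room temperature.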

Test [20] addresses Beta-2 adrenergic receptor (Homo sapiens) (UniProt P07550). Description: Adrenergic beta2 receptor (ADRB2) small molecule antagonists, cell-based qHTS assay (AID 1963592). Also: series mostly up to about 92 µM; nearly all actives have a fitted effect of over 50% in size. The procedure, abridged:
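Assay format: CHO-ADRB2 cells, 18-20hr seeding at 37C/5% CO2, then compound plus 1nM isoproterenol agonist mix for 0.5hr RT. Homogeneous time-resolved fluorescence cAMP detection after 1hr, expressed as 665/615 nm ratio.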

Unmarked numbers belong to inactive results. Results filed as inconclusive are left out. Active and inactive are the calls of the source. Unless noted, calls follow the shape of the full dose curve.
% is scaled to controls: 0 for no effect and ±100 for the full control effect.

Chain of Muscarinic acetylcholine receptor M1 (Homo sapiens) (P11229 whole entry, looked up): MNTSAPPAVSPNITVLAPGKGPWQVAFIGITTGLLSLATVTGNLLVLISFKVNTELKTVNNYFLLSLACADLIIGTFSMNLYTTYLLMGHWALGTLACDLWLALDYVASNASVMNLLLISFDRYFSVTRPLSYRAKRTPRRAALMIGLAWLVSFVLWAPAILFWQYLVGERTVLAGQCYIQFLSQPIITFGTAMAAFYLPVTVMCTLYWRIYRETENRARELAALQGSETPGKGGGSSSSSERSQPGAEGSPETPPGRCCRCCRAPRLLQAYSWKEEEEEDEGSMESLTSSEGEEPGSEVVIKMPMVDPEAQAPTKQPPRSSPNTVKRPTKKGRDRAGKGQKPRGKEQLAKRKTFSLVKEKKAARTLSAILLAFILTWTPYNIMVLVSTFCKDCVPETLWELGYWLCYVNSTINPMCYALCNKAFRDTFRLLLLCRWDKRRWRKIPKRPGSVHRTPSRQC
Chain of Gonadotropin-releasing hormone receptor (Homo sapiens) (P30968 whole entry, looked up): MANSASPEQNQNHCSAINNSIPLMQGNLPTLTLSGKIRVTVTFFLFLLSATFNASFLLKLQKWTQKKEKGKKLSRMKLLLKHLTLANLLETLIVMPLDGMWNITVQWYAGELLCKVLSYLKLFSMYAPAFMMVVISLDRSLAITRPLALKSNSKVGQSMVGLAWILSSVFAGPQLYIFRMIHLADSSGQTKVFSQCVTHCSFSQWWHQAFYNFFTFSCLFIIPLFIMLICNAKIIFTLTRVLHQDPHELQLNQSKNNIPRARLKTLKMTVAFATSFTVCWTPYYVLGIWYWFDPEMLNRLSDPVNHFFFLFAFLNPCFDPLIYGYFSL
Chain of D(2) dopamine receptor (Homo sapiens) (P14416 whole entry, looked up): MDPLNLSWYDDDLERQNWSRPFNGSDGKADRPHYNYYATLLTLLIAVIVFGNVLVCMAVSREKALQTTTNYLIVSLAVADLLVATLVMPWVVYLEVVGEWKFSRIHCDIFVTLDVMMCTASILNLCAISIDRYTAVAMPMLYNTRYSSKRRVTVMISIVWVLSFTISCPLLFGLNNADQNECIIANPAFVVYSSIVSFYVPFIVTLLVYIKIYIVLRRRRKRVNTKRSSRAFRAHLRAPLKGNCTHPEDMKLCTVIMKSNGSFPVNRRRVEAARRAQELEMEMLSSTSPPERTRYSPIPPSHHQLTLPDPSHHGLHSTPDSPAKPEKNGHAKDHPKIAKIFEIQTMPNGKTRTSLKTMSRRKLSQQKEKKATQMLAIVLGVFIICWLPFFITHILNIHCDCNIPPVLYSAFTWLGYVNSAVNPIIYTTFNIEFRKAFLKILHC
Chain of KiSS-1 receptor (Homo sapiens) (Q969F8 whole entry, looked up): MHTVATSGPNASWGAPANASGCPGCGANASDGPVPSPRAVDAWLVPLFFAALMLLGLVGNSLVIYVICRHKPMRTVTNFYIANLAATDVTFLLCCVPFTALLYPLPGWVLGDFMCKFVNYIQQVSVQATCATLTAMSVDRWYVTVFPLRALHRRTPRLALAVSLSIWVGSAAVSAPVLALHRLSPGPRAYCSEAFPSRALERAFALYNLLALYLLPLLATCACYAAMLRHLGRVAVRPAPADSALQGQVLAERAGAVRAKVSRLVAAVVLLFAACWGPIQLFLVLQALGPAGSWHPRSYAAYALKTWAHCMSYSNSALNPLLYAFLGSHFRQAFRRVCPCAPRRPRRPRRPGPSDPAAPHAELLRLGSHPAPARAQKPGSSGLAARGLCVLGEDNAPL
Chain of 5-hydroxytryptamine receptor 2A (Homo sapiens) (P28223 whole entry, looked up): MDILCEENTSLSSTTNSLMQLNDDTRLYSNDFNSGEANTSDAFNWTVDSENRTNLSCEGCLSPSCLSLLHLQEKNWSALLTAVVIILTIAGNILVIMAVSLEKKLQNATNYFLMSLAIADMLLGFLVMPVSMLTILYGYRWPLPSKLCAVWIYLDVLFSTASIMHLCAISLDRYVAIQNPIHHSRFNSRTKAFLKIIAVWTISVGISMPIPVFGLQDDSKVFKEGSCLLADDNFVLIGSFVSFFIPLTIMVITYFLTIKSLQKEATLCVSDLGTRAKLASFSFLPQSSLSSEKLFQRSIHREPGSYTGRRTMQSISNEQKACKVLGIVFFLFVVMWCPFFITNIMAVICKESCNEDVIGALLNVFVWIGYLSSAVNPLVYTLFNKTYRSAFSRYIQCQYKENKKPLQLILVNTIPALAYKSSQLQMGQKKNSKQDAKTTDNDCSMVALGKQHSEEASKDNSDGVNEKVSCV
Chain of Beta-2 adrenergic receptor (Homo sapiens) (P07550 whole entry, looked up): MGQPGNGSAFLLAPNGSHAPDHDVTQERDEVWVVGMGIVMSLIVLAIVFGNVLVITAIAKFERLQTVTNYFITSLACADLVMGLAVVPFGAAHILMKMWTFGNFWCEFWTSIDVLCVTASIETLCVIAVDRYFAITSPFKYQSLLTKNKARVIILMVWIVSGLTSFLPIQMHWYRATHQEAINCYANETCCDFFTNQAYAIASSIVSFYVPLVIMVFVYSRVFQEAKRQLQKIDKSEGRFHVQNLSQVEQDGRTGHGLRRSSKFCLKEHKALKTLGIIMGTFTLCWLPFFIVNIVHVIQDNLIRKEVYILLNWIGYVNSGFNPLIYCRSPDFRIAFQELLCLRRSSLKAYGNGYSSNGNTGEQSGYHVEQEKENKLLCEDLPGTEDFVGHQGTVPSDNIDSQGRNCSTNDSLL

Regarding `OCc1c[nH]c2ccccc12`, the Potency result in [1], in [2], in [3], in [4], in test [5] and in [6] was “inactive” each time. In addition, the Potency entry in test [7] and in [9] was “inactive” throughout. The Potency in test [8] was 3.1 nM (active).

`CCC(=O)/C=C/c1ccc(OC)cc1`: the Potency entry in test [1], in [2], in [3], in test [10], in test [11] and in [12] was “inactive” each time. Besides, the Potency result in [13], in test [14], in test [6], in [15], in [7] and in test [8] was “inactive” in each case. Besides, the Potency result in test [16], in test [17] and in test [9] was “inactive” throughout.

For the compound `OCCN1CCN(CCO)CC1`, the Potency result in test [1], in [2], in [3], in test [10], in test [11] and in test [5] was “inactive” in each case. The Potency entry in test [13], in test [6], in test [15], in test [7], in [8] and in [18] was “inactive” throughout. Besides, the Potency entry in test [19], in test [20], in [17] and in test [9] was “inactive” throughout.

As for `CN(C)CC[C@@H](c1ccc(Cl)cc1)c1ccccn1`, the Potency result in test [1], in [2], in [3], in test [4], in [13] and in test [14] was “inactive” in each case. For the same compound, the Potency result in [18], in test [19], in test [20], in [17] and in [9] was “inactive” in each case.

Take `CC(C)(C)c1ccc(OCC2CO2)cc1` (stereo not given): the Potency entry in test [1], in [2], in test [3], in [4], in test [12] and in [13] was “inactive” throughout. For the same compound, the Potency entry in test [6], in [15], in test [7], in test [8], in [19] and in test [20] was “inactive” each time. The Potency result in test [16], in [17] and in [9] was “inactive” each time.

In the case of `Cc1ncc([C@@H](CCCCCCc2ccc3c(n2)NCCC3)CC(=O)O)cn1`, the Potency result in test [1], in [2], in [3], in test [4], in [5] and in test [6] was “inactive” each time. The Potency entry in test [15], in test [7], in test [8], in [20], in [16] and in test [17] was “inactive” throughout. Further, in test [9], the Potency result is “inactive”. In addition, the Potency in [19] is 545 nM (active).

Consider `Cc1ccc([N+](=O)[O-])cc1Cl`, for which the Potency result in test [1], in test [2], in test [3], in test [10], in test [11] and in test [12] was “inactive” throughout. For the same compound, the Potency entry in test [5], in [14], in test [6], in test [15], in test [7] and in test [18] was “inactive” each time. In addition, the Potency result in [19], in test [20], in [17] and in test [9] was “inactive” each time.

Regarding `O=CO`, the activity change, negative = cytotoxicity was 0.89% [at 8.39 µM] in test [1], -2.15% [at 5.99 µM] in [12] and -6.99% [at 5.99 µM] in [13]. Also, the activity change in [2] was 0% [at 5.22 µM, active compounds read high]. Moreover, the activation in [3] was 4.55% [at 6.97 µM]; in [4], -0.0753% [at 5.23 µM]; in [15], 0.778% [at 7.02 µM]; in test [8], -0.0923% [at 6.97 µM]; in test [18], 0.47% [at 8.39 µM]; in test [17], 0.218% [at 8.39 µM]. In test [6], the activity, negative = inhibition is 0.711% [at 5.62 µM]. The activity change, negative = inhibition in test [19] is -5.34% [at 8.39 µM]; in test [20], 1.71% [at 8.39 µM]; in test [9] it was -7.6% [at 8.38 µM].

Values taken from PubChem BioAssay (Tox21).
